For 40 compounds, growth results are on record in PubChem BioAssay (NCI).

The panel holds about 83,000 compounds, 20% with a hit somewhere; the sample as a whole holds those more often.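 Note: values are percent growth. 100 is the growth of untreated cells, values between 100 and 0 indicate rising inhibition; between -100 and 0 indicates cell death.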 The source made the active and inactive calls.

This assay deals with RPMI-8226 leukemia. As to the kind of experiment: NCI-60 one-dose screen, 48 h (100 = growth as untreated, 0 = no growth, -100 = all killed). To be noted: 10 µM unless noted. How it is done:
Growth inhibition of the RPMI-8226 human tumor cell line is measured as a screen for anti-cancer activity. Cells are grown in 96 well plates and exposed to the test compound for 48 hours. Compounds are tested at a single concentration, which is 10^-5 M for most compounds. The reported endpoint is percent growth (GI% or GIPRCNT), where numbers from 0 - 100% represent growth inhibition, and numbers from -100% - 0 represent cell death. For example, a value of 40 represents 60% growth inhibition. A value of 0 means no net growth occurred over the course of the experiment. A value of -40 indicates 40% of cells at the beginning of the experiment died by the end of the experiment. A value of -100 means all cells are dead at the end of the experiment.
NCI-60 Human Tumor Cell Lines Screen was performed using the standard one-dose NCI protocol, which is described in more detail at https://dtp.cancer.gov/discovery_development/nci-60/default.htm.
Compounds with GIPRCNT values below 10 were considered active. Activity score was based on GIPRCNT using the following formula: […]
Score is 0 for GIPRCNT values of 100 or above, 50 for GIPRCNT values of 0, and 100 for GIPRCNT values of -100.
Take `O=c1c2cccc3c(N4CCCC4)ccc(c32)c2nc3ccccc3n12`: the growth is 75.7% (inactive).

Turning to `O=S(=O)(NCCCNc1nccc(-c2c(-c3ccc(F)c(O)c3)nc3occn23)n1)c1ccc(Cl)cc1`, the growth was 40.4% (inactive). Turning to `Cc1ccc(/C=C2\COc3ccc(O)cc3C2=O)cc1`, the growth is -1.31% (active). The figure for `O=C(c1ccccc1)c1ccc(C2CCCCC2)cc1` is 95.6% (inactive); for `CC1=NC2=Nn3c(c4cnn(-c5ccccc5)c4n/c3=N\N)NN2C(c2ccccc2)=C1` it is 98.3% (inactive).

Consider `O=C(CN1C(=O)S/C(=C\C(Cl)=C\c2ccccc2)C1=O)NCCc1ccc(O)cc1`, for which the growth is 0.0656% (active).

On to `C=C1C(=O)O[C@H]2[C@H]1CC/C(COC(=O)c1cc3ccccc3s1)=C\CC[C@@]1(C)O[C@@H]21`, for which the growth is -25.3% (active).

With `COc1ccc(/C=C/C(=O)c2ccc(Nc3ccnc4cc(Cl)ccc34)cc2)cc1`, the growth was -32% (active). As for `Cc1cc(=O)oc2cc(OCc3nn4c(Nc5nc6ccccc6s5)c(-c5ccccc5)nc4s3)ccc12`, the figure is 82.6% (inactive); as for `CCO/C=N/C1=C(C#N)C(c2ccc(Cl)cc2)c2sc3c(F)cccc3c2O1` (stereo not given), 54.2% (inactive); as for `Cc1ccc(C(=O)c2ccc(CC(=O)N/N=C/c3ccccc3O)n2C)cc1`, 81.4% (inactive). The figure for `S=c1sc2c(Cl)nc(-c3cccnc3)nc2n1-c1ccccc1` is -3.47% (active); for `Cc1ccc(CNc2ccc3nc(CCC4CCCCC4)[nH]c3c2)cc1` it is -24.6% (active). The figure for `COC(=O)/C=C1/SC(=Nc2ccc(C(F)(F)F)cc2)N(CCc2c[nH]c3ccc(O)cc23)C1=O` is -50.3% (active); for `CS(=O)(=O)Nc1cc(-c2ccc3ncnc(Nc4ccc5c(cnn5Cc5cccc(F)c5)c4)c3c2)cnc1Cl` it is -24.4% (active).

On to `O=C(/C=C(/C=C/c1ccc2[nH]ccc2c1)OB(F)F)/C=C/c1ccc2[nH]ccc2c1`, for which the growth was -31.2% (active). As for `COc1cc2c(c(OC)c1OC)CCC(c1cccc(C(=O)Nc3cccc(Cl)c3)c1)O2` (stereo not given), the figure is 39.1% (inactive). The figure for `Cc1[nH]c(C(=O)Nc2ccc(C(=O)N3CCN(c4cc5c(cc4F)c(=O)c(C(=O)O)cn5C4CC4)CC3)cc2OC(C)C)c(Cl)c1Cl` is 34.2% (inactive); for `O=C(COc1ccc(-c2nc3cc(Cl)c(Cl)cc3[nH]2)cc1)N=Nc1c(O)[nH]c2ccc(Cl)cc12` it is 56% (inactive). The figure for `CCOc1ccccc1Cn1ccnc1CCc1c(Cl)c(O)cc(O)c1C(=O)OC` is 86.9% (inactive); for `Cc1sc2nc(NCCc3c[nH]c4ccc(Cl)cc34)[nH]c(=O)c2c1C` it is 18.8% (inactive); for `Cc1ccc(C[P+](c2ccccc2)(c2ccccc2)c2ccccc2)cc1` it is -17.6% (active).

With `Cc1cccc(CNc2c3ccccc3nc3ccccc23)c1`, the growth is -20.4% (active). As for `C=C1C(=O)O[C@H]2[C@H]1CC/C(COC(=O)NCc1ccc(Cn3c(=O)sn(CCCCC)c3=O)cc1)=C\CC[C@@]1(C)O[C@@H]21`, the figure is -22.8% (active); as for `Cc1nc2sc(C(=O)Nc3cccc(Br)c3)c(N)c2cc1C(O)c1ccccc1` (stereo not given), 11.1% (inactive). The figure for `Cn1c(=O)c2nc(/C=C/c3ccccc3)c(=O)[nH]c2n(C)c1=S` is 110% (inactive). Turning to `CCCCCCCCCc1ccc(OCCOCCOCCOCCOCCOCCOCCOCCOCCO)cc1`, the growth is -12.1% (active).

For the compound `CNC(=O)c1[nH]cc(-c2ccc(OC)cc2)c1-c1cc(OC)c2c(c1OC)OCO2`, the growth was 108% (inactive).

In the case of `COC(=O)CC[C@H](C)[C@H]1CC[C@H]2[C@@H]3CC[C@@H]4CC5(CC[C@]4(C)[C@H]3CC(=O)[C@]12C)Nc1ccccc1NC5=NC(C)(C)C` (stereo not given in full), the growth was 58.4% (inactive). Consider `CC(=O)O[C@H]1CC2CCC3C(CC[C@@]4(C)C3C[C@H]([N+]3(C)CCCCC3)[C@@H]4OC(C)=O)[C@@]2(C)C[C@@H]1N1CCCCC1` (stereo not given in full), for which the growth is 110% (inactive). Consider `O=c1[nH]c(-c2ccccc2)nc2sc3cc(O)ccc3c12`, for which the growth is 82.3% (inactive).

Take `Cc1cc(N2CCCCC2)cc(C)c1-c1csc(NC(=O)c2ccncc2)n1`: the growth is 37.5% (inactive). The figure for `COC(=O)[C@]12CCC(C)(C)C[C@H]1[C@H]1/C(=N/OCCc3nn[nH]n3)C[C@@H]3[C@@]4(C)CC[C@H](OC(C)=O)C(C)(C)[C@@H]4CC[C@@]3(C)[C@]1(C)CC2` is 22.6% (inactive); for `O=CN1N=C(c2cccc(Nc3ccnc4cc(Cl)ccc34)c2)CC1c1ccccc1` (stereo not given) it is 27.7% (inactive).

For the compound `Cc1ccc(C)n1-c1ccccc1-n1c(C)ccc1C`, the growth was 148% (inactive). The figure for `COc1ccc(F)cc1/C=C/C(=O)/C=C(/C=C/c1cc(F)ccc1OC)OB(F)F` is -13.5% (active). The figure for `COC1=CC(c2ccc[nH]2)=N/C1=C\c1[nH]c(C)c(C)c1CCC(=O)OCc1ccccc1` is -51.1% (active); for `O=c1[nH]c(Cc2nc3ccccc3s2)nc2cc(Br)ccc12` it is 66.7% (inactive). The figure for `CCOC(=O)c1ccc2c(c1)nc(-c1ccccc1)n2C1CCCCC1` is 63.7% (inactive); for `CN1C(=O)/C(=C\c2c(Cl)cccc2Cl)c2ccccc21` it is 84.2% (inactive).
